Data: PubChem BioAssay AID1159580 (chemical genetic matrix, 2015)
Out of some 5,500 compounds screened, about 2,000 (36%) were called active. About 18% were inconclusive and are not listed. Rule as the data show it: active = normalized growth mostly below about 0.91 (no sharp cut-off); inconclusive = no clear call, values can overlap the other calls; inactive = mostly above about 0.92. Some of the results follow.

Assay: chemical genetic growth profiling, strain panel (AID 1159580);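 also: tested at 20 µM; growth read once vehicle control cultures reached saturation at 30 °C; 1 = growth at the plate median or of vehicle wells; lower values mean less growth of the strain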
Conditions: growth OD

Measured: normalized growth

OC[C@H]1O[C@@H](O[C@@H]2[C@@H](CO)O[C@](O)(CO)[C@H]2O)[C@H](O)[C@@H](O)[C@H]1O
inactive: S. cerevisiae deletion strains, locus YKL009W, strain mrt4, stronger effect = lower value 1 | S. cerevisiae deletion strains, locus YKL068W, stronger effect = lower value 0.987 | S. cerevisiae deletion strains, locus YKL085W, strain MDH1 (second series), stronger effect = lower value 0.976 | S. cerevisiae deletion strains, locus YKL085W, strain MDH1, stronger effect = lower value 0.976 | S. cerevisiae deletion strains, locus YKL160W, strain elf1, stronger effect = lower value 1 | S. cerevisiae deletion strains, locus YKR001C, strain vps1, stronger effect = lower value 1.01 | S. cerevisiae deletion strains, locus YKR026C, strain gcn3, stronger effect = lower value 1.01 | S. cerevisiae deletion strains, locus YKR091W, strain srl3, stronger effect = lower value 1.01 | S. cerevisiae deletion strains, locus YLL001W, strain dnm1, stronger effect = lower value 0.999 | S. cerevisiae deletion strains, locus YLL026W, stronger effect = lower value 1.01 | S. cerevisiae deletion strains, locus YLL041C, strain sdh2, stronger effect = lower value 1.01 | S. cerevisiae deletion strains, locus YLR027C, strain aat2, stronger effect = lower value 1.01 | S. cerevisiae deletion strains, locus YLR039C, strain RIC1, stronger effect = lower value 0.968 | S. cerevisiae deletion strains, locus YLR058C, strain SHM2, stronger effect = lower value 0.986 | S. cerevisiae deletion strains, locus YLR102C, strain apc9, stronger effect = lower value 0.981 | S. cerevisiae deletion strains, locus YLR113W, strain HOG1, stronger effect = lower value 1.02 | S. cerevisiae deletion strains, locus YLR221C, strain rsa3, stronger effect = lower value 1 | S. cerevisiae deletion strains, locus YLR258W, strain gsy2, stronger effect = lower value 0.998 | S. cerevisiae deletion strains, locus YLR262C, strain YPT6 (second series), stronger effect = lower value 1.03 | S. cerevisiae deletion strains, locus YLR262C, strain YPT6, stronger effect = lower value 1.03 | S. cerevisiae deletion strains, locus YLR268W, strain sec22, stronger effect = lower value 0.972 | S. cerevisiae deletion strains, locus YLR320W, strain mms22, stronger effect = lower value 0.996 | S. cerevisiae deletion strains, locus YLR330W, strain CHS5, stronger effect = lower value 0.994 | S. cerevisiae deletion strains, locus YLR342W, strain FKS1 (second series), stronger effect = lower value 0.994 | S. cerevisiae deletion strains, locus YLR342W, strain FKS1, stronger effect = lower value 1.02 | S. cerevisiae deletion strains, locus YLR357W, strain rsc2, stronger effect = lower value 0.995 | S. cerevisiae deletion strains, locus YLR370C, strain arc18, stronger effect = lower value 1.02 | S. cerevisiae deletion strains, locus YLR371W, strain rom2, stronger effect = lower value 0.974 | S. cerevisiae deletion strains, locus YLR384C, strain iki3, stronger effect = lower value 1.01 | S. cerevisiae deletion strains, locus YLR418C, strain cdc73, stronger effect = lower value 0.954 | S. cerevisiae deletion strains, locus YML016C, strain PPZ1, stronger effect = lower value 0.993 | S. cerevisiae deletion strains, locus YML032C, strain rad52, stronger effect = lower value 0.988 | S. cerevisiae deletion strains, locus YML120C, strain ndi1, stronger effect = lower value 0.99 | S. cerevisiae deletion strains, locus YML124C, strain tub3, stronger effect = lower value 1 | S. cerevisiae deletion strains, locus YMR058W, strain fet3, stronger effect = lower value 1.01 | S. cerevisiae deletion strains, locus YMR078C, strain ctf18, stronger effect = lower value 0.959 | S. cerevisiae deletion strains, locus YMR125W, strain sto1, stronger effect = lower value 0.996 | S. cerevisiae deletion strains, locus YMR129W, stronger effect = lower value 1.01 | S. cerevisiae deletion strains, locus YMR205C, strain PFK2, stronger effect = lower value 1.03 | S. cerevisiae deletion strains, locus YMR223W, strain ubp8, stronger effect = lower value 0.962 | S. cerevisiae deletion strains, locus YMR231W, strain pep5, stronger effect = lower value 1.01 | S. cerevisiae deletion strains, locus YMR307W, strain GAS1, stronger effect = lower value 1 | S. cerevisiae deletion strains, locus YNL067W, strain RPL9B, stronger effect = lower value 1 | S. cerevisiae deletion strains, locus YNL071W, strain lat1, stronger effect = lower value 1.01 | S. cerevisiae deletion strains, locus YNL183C, strain NPR1, stronger effect = lower value 0.959 | S. cerevisiae deletion strains, locus YNL209W, strain ssb2, stronger effect = lower value 1 | S. cerevisiae deletion strains, locus YNL233W, strain BNI4, stronger effect = lower value 0.989 | S. cerevisiae deletion strains, locus YNL248C, strain rpa49, stronger effect = lower value 1.03 | S. cerevisiae deletion strains, locus YNL250W, strain rad50, stronger effect = lower value 0.954 | S. cerevisiae deletion strains, locus YNL271C, strain bni1, stronger effect = lower value 0.966 | S. cerevisiae deletion strains, locus YNL298W, strain CLA4, stronger effect = lower value 0.975 | S. cerevisiae deletion strains, locus YNL307C, strain MCK1, stronger effect = lower value 0.972 | S. cerevisiae deletion strains, locus YNL322C, strain KRE1 (second series), stronger effect = lower value 1.02 | S. cerevisiae deletion strains, locus YNL322C, strain KRE1, stronger effect = lower value 0.996 | S. cerevisiae deletion strains, locus YNR049C, strain mso1, stronger effect = lower value 1.01 | S. cerevisiae deletion strains, locus YNR052C, strain pop2, stronger effect = lower value 0.979 | S. cerevisiae deletion strains, locus YOL006C, strain TOP1, stronger effect = lower value 0.965 | S. cerevisiae deletion strains, locus YOL012C, strain htz1 0.596 | S. cerevisiae deletion strains, locus YOL147C, strain pex11, stronger effect = lower value 0.982 | S. cerevisiae deletion strains, locus YOR001W, strain rrp6, stronger effect = lower value 1 | S. cerevisiae deletion strains, locus YOR061W, strain CKA2, stronger effect = lower value 0.985 | S. cerevisiae deletion strains, locus YOR069W, strain VPS5, stronger effect = lower value 0.989 | S. cerevisiae deletion strains, locus YOR070C, strain gyp1, stronger effect = lower value 1 | S. cerevisiae deletion strains, locus YOR080W, strain dia2, stronger effect = lower value 1.01 | S. cerevisiae deletion strains, locus YOR083W, strain WHI5, stronger effect = lower value 0.989 | S. cerevisiae deletion strains, locus YOR106W, strain vam3, stronger effect = lower value 1.02 | S. cerevisiae deletion strains, locus YOR136W, strain idh2, stronger effect = lower value 0.981 | S. cerevisiae deletion strains, locus YOR144C, strain elg1, stronger effect = lower value 0.98 | S. cerevisiae deletion strains, locus YOR184W, strain ser1, stronger effect = lower value 0.971 | S. cerevisiae deletion strains, locus YOR231W, strain MKK1, stronger effect = lower value 0.98 | S. cerevisiae deletion strains, locus YOR265W, strain rbl2, stronger effect = lower value 1.01 | S. cerevisiae deletion strains, locus YOR270C, strain vph1, stronger effect = lower value 1.06 | S. cerevisiae deletion strains, locus YOR290C, strain snf2, stronger effect = lower value 0.992 | S. cerevisiae deletion strains, locus YOR316C, strain cot1, stronger effect = lower value 0.976 | S. cerevisiae deletion strains, locus YPL051W, strain arl3, stronger effect = lower value 1.01 | S. cerevisiae deletion strains, locus YPL078C, strain atp4, stronger effect = lower value 1.01 | S. cerevisiae deletion strains, locus YPL106C, strain sse1, stronger effect = lower value 1 | S. cerevisiae deletion strains, locus YPL240C, strain hsp82, stronger effect = lower value 1.03 | S. cerevisiae deletion strains, locus YPL241C, strain CIN2, stronger effect = lower value 0.998 | S. cerevisiae deletion strains, locus YPL256C, strain CLN2, stronger effect = lower value 0.957 | S. cerevisiae deletion strains, locus YPR119W, strain clb2, stronger effect = lower value 0.978 | S. cerevisiae deletion strains, locus YPR141C, strain kar3, stronger effect = lower value 0.968 | S. cerevisiae deletion strains, locus YPR163C, strain tif3, stronger effect = lower value 0.972 | S. cerevisiae deletion strains, locus YPR167C, strain met16, stronger effect = lower value 0.985 | S. cerevisiae deletion strains, strain wtn01, stronger effect = lower value 0.967 | S. cerevisiae strains, strain wild type, stronger effect = lower value 0.999
